# Assay results reported in PubChem BioAssay (Tox21).
# Where “and” joins values, the source holds several entries; their conditions need not be identical. Identical values can stand only once. Some structures have more than one record in an assay (separate samples or runs), and their calls can disagree. Calls of active or inactive are those of the source. Where a call stands in place of a potency, no number is given. Unless noted, the call rests on the fitted dose curve; in most records, active means well fitted curve in the direction sought with a large enough effect in the repeat runs; inconclusive means weak or mixed curves; inactive means no such curve, though single readings can be large; an effect the other way counts as inactive or inconclusive.
# Assays:
# [1] = qHTS assay to identify small molecule antagonists of the glucocorticoid receptor (GR) signaling pathway - cell viability counter screen (AID 720693); further: nearly all actives have a fitted effect of over 55% in size
# [2] = qHTS assay for identifying genotoxic compounds that show differential cytotoxicity against isogenic chicken DT40 cell lines with known DNA damage response pathways - wild type cell line (AID 743012); further: nearly all actives have a fitted effect of over 60% in size; further: potency means the concentration at half of the fitted maximal effect
# Method in brief: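 Parental DNA repair-proficient DT40 cells, 300 per well, were pre-incubated ~0.5 h at 37 C/5% CO2, pin-dosed with compounds in DMSO, then incubated 40 h. Viability was read as CellTiter-Glo luminescence after 30 min at room temperature.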
# [3] = qHTS assay for identifying genotoxic compounds that show differential cytotoxicity against isogenic chicken DT40 cell lines with known DNA damage response pathways - Rev3 mutant cell line (AID 743014); further: nearly all actives have a fitted effect of over 55% in size; further: potency means the concentration at half of the fitted maximal effect
# [4] = qHTS assay for identifying genotoxic compounds that show differential cytotoxicity against isogenic chicken DT40 cell lines with known DNA damage response pathways - Rad54/Ku70 mutant cell line (AID 743015); further: nearly all actives have a fitted effect of over 60% in size; further: potency means the concentration at half of the fitted maximal effect
# [5] = qHTS assay to identify small molecule antagonists of the androgen receptor (AR) signaling pathway - cell viability counter screen (AID 743033; further: nearly all actives have a fitted effect of over 45% in size)
# [6] = qHTS assay to identify small molecule antagonists of the androgen receptor (AR) signaling pathway using the MDA cell line - cell viability counter screen (AID 743041; further: nearly all actives have a fitted effect of over 45% in size)
# Method in brief: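 MDA-kb2 AR-luc human breast carcinoma cells (MMTV-luciferase, AR/GR responsive) were treated with compounds plus R1881 agonist for 16 h at 37 °C. Viability was read as CellTiter-Fluor fluorescence in the same wells as the reporter assay.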
# [7] = qHTS assay to identify small molecule antagonists of the thyroid receptor (TR) signaling pathway - cell viability counter screen (AID 743064); further: nearly all actives have a fitted effect of over 50% in size
# Method in brief: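 In-well cytotoxicity read by CellTiter-Fluor (30 min, 37 C) following 23.5 h exposure of GH3 cells bearing a TRE-luciferase sensor. Compounds were added alongside 1 nM (final) T3 to drive TR transactivation.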
# [8] = qHTS assay to identify small molecule antagonists of the thyroid receptor (TR) signaling pathway (AID 743065); further: series mostly up to about 70 µM; nearly all actives have a fitted effect of over 55% in size
# Method in brief: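 GH3.TRE-Luc rat pituitary cells carrying two TR response elements driving luciferase were plated for 4 h, given compound plus 1 nM T3 (final), and incubated 23.5 h at 37 C. ONE-Glo luminescence measured reporter inhibition; CellTiter-Fluor fluorescence tracked cytotoxicity.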
# [9] = system: thyroid hormone receptor (rat, GH3 cells); assay: qHTS assay to identify small molecule agonists of the thyroid receptor (TR) signaling pathway (AID 743066; calls by dose curve)
# [10] = molecular target: Estrogen receptor (Homo sapiens) (UniProt P03372); assay: qHTS assay to identify small molecule antagonists of the estrogen receptor alpha (ER-alpha) signaling pathway (AID 743069; active means well fitted curve in the direction sought with a large enough effect in the signal ratio in the repeat runs, not every such curve was filed as active; inconclusive means weak or mixed curves, or effect the other way; inactive means no such curve, though single readings can be large or run the other way; the % refers to the signal ratio)
# Estrogen receptor (Homo sapiens), sequence (P03372 whole entry, looked up): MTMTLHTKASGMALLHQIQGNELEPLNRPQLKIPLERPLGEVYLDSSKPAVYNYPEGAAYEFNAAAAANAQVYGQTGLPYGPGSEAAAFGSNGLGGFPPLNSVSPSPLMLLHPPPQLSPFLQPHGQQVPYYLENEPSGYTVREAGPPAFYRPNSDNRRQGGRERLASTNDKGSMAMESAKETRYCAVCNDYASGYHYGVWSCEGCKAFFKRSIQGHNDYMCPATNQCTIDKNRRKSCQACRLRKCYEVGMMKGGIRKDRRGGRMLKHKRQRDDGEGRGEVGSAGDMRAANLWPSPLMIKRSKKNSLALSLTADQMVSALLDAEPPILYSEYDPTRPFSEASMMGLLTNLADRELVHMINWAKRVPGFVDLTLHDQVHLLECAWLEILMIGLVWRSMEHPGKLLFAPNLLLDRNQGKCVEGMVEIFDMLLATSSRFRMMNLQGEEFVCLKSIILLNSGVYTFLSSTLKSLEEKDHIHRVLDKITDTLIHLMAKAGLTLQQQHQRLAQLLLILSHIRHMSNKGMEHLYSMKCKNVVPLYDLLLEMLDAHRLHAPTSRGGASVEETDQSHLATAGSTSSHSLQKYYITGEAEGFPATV
# Method in brief: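 HEK293 cells stably carrying an ER-alpha-UAS-bla beta-lactamase reporter were pre-cultured overnight in 2% charcoal-stripped FBS medium. Test compounds in DMSO were added together with 17beta-estradiol for 18 hr at 37C. Read-out was fluorescence after 2 hr with LiveBLAzer B/G FRET substrate at room temperature.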
# [11] = qHTS assay to identify small molecule antagonists of the estrogen receptor alpha (ER-alpha) signaling pathway - cell viability counter screen (AID 743074; calls by dose curve; further: nearly all actives have a fitted effect of over 45% in size)
# [12] = molecular target: Estrogen receptor (Homo sapiens) (UniProt P03372); assay: qHTS assay to identify small molecule agonists of the estrogen receptor alpha (ER-alpha) signaling pathway (AID 743075; calls by dose curve; further: potency means the concentration at half of the fitted maximal effect)
# [13] = molecular target: Estrogen receptor (Homo sapiens) (UniProt P03372); assay: qHTS assay to identify small molecule agonists of the estrogen receptor alpha (ER-alpha) signaling pathway using the BG1 cell line (AID 743079); further: nearly all actives have a fitted effect of over 20% in size; further: potency means the concentration at half of the fitted maximal effect
# [14] = qHTS assay to identify small molecule antagonists of the estrogen receptor alpha (ER-alpha) signaling pathway using the BG1 cell line (AID 743080; calls by dose curve;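 further: BG1 cells stimulated with 17beta-estradiol alongside compound; series mostly up to about 70 µM; nearly all actives have a fitted effect of over 25% in size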)
# Method in brief: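 Endogenous full-length ER-alpha in BG1-Luc-4E2 cells drives a stably integrated 4×ERE luciferase gene; compounds were tested against 17beta-estradiol over 21.5 h, with luminescence and multiplexed viability fluorescence recorded.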
# [15] = qHTS assay to identify small molecule antagonists of the estrogen receptor alpha (ER-alpha) signaling pathway using the BG1 cell line - cell viability counter screen (AID 743081);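 further: compound given together with 17beta-estradiol as the ER stimulus; series mostly up to about 70 µM; nearly all actives have a fitted effect of over 45% in size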
# Aromatase (Homo sapiens) = Aromatase (Homo sapiens) (UniProt P11511); assay: qHTS assay to identify aromatase inhibitors (AID 743083); further: series mostly up to about 70 µM; nearly all actives have a fitted effect of over 55% in size
# Aromatase (Homo sapiens), sequence (P11511 whole entry, looked up): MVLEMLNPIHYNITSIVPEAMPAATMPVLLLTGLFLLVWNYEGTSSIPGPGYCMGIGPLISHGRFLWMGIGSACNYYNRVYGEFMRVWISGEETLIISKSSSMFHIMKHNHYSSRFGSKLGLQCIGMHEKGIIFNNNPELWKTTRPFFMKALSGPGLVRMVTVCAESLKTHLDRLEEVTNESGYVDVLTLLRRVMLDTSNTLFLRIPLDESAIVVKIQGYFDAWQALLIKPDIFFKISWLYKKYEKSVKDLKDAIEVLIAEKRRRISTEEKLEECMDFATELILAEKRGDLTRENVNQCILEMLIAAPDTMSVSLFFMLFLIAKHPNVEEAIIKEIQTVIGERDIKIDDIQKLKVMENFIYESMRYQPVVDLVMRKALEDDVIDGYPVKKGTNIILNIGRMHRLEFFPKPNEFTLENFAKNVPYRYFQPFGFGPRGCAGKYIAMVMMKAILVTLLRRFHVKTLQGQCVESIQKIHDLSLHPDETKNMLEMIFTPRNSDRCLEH
# [16] = qHTS assay to identify aromatase inhibitors - cell viability counter screen (AID 743084)
# [17] = molecular target: Androgen receptor (Homo sapiens) (UniProt P10275); assay: qHTS assay to identify small molecule antagonists of the androgen receptor (AR) signaling pathway (AID 743035; active means well fitted inhibition curve with a large enough effect in the signal ratio in the repeat runs, not every such curve was filed as active; inconclusive means weak or mixed curves, or effect the other way; inactive means no such curve, though single readings can be large or run the other way; the % refers to the signal ratio)
# Androgen receptor (Homo sapiens), sequence (P10275 whole entry, looked up): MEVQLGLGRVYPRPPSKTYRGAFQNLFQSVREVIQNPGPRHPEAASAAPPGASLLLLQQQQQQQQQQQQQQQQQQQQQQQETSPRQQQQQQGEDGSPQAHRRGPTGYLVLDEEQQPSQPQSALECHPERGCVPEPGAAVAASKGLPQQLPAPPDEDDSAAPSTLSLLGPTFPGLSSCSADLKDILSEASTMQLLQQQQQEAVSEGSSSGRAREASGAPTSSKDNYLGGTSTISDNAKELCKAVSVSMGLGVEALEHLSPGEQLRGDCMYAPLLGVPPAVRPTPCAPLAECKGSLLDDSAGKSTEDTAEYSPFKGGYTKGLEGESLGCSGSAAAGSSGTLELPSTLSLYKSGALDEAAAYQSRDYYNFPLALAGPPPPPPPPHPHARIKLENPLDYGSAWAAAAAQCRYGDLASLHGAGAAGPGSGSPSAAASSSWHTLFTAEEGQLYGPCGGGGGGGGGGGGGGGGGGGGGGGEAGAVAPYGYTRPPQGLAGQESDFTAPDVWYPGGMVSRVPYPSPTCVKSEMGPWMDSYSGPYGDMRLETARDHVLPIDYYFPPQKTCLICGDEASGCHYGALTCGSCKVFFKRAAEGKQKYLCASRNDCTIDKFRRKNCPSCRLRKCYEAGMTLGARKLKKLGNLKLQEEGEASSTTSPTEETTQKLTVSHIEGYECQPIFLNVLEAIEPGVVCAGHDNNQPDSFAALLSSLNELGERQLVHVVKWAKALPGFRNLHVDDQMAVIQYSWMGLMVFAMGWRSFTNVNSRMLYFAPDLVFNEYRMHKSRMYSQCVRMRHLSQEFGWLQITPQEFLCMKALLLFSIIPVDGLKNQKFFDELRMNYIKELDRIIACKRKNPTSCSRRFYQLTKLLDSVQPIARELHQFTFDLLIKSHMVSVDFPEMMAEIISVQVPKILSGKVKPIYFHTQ
# Method in brief: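 HEK293 cells stably carrying a UAS-driven beta-lactamase reporter (AR-UAS-bla GripTite) were plated for 4 h at 37C, then given compound and the agonist R1881 and incubated 16 h. Reporter activity was read by LiveBLAzer B/G FRET fluorescence after 2 h at room temperature.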
# [18] = molecular target: Androgen receptor (Homo sapiens) (UniProt P10275); assay: qHTS assay to identify small molecule agonists of the androgen receptor (AR) signaling pathway using the MDA cell line (AID 743040; further: nearly all actives have a fitted effect of over 20% in size)
# Method in brief: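 MDA-kb2 breast carcinoma cells stably carrying an MMTV-driven luciferase reporter (AR- and GR-responsive) were seeded and held 5 h at 37C, 0% CO2, then exposed to compounds in DMSO for 16 h. Luminescence was read 30 min after ONE-Glo addition.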
# [19] = molecular target: Androgen receptor (Homo sapiens) (UniProt P10275); assay: qHTS assay to identify small molecule antagonists of the androgen receptor (AR) signaling pathway using the MDA cell line (AID 743042; further: nearly all actives have a fitted effect of over 55% in size)
# Method in brief: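 MDA-kb2 cells (human breast carcinoma, stably carrying an MMTV-luciferase reporter responsive to AR and GR) were plated at 3,000 cells/well and preincubated 5 hr at 37C, then given compound plus R1881 agonist for 16 h. ONE-Glo luminescence was read.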
SMILES,outcome [1],Potency [2],Potency [3],Potency [4],outcome [5],outcome [6],Potency [7],Potency [8],outcome [9],Potency [10],Potency [11],Potency [12],Potency [13],Potency [14],outcome [15],Potency (Aromatase (Homo sapiens)),outcome [16],Potency [17],outcome [18],outcome [19]
O=C(O)c1ccccn1,inactive,inactive,inactive,inactive,inactive,inactive,inactive,inactive,inactive,inactive,inactive,inactive,inactive,inactive,inactive,inactive,inactive,–,–,–
C#CCN(C)[C@H](C)Cc1ccccc1,inactive,inactive,inactive,inactive,–,inactive,inactive,inactive,inactive,inactive,inactive,inactive,inactive,inactive,inactive,inactive,inactive,–,–,–
Cn1cc(-c2ccccc2)c(=O)c(-c2cccc(C(F)(F)F)c2)c1,inactive,inactive,inactive,61.1 µM (active),inactive,inactive,inactive,–,inactive,inactive,inactive,inactive,inactive,inactive,inactive,inactive,–,–,–,–
CCc1cccc(C)c1N(C(=O)CCl)C(C)COC (stereo unspecified),inactive,40.8 µM (active) and 10.9 µM (active),16.2 µM (active) and 12.2 µM (active),45.8 µM (active) and 17.2 µM (active),inactive,inactive,inactive,–,–,–,inactive,–,–,–,inactive,–,inactive,–,–,–
O=NN1CCCCCCC1,inactive,inactive,inactive,inactive,inactive,inactive,inactive,–,inactive,inactive,inactive,inactive,–,inactive,inactive,inactive,inactive,–,–,–
CCCN(CCC)c1c([N+](=O)[O-])cc(C(F)(F)F)cc1[N+](=O)[O-],inactive,inactive,inactive,inactive,inactive,inactive,–,–,inactive,inactive,inactive,inactive,inactive,inactive,inactive,inactive,inactive,inactive,inactive,inactive
CN(N=O)c1ccccc1,inactive,inactive,inactive,inactive,inactive,inactive,inactive,–,inactive,inactive,inactive,inactive,inactive,inactive,inactive,inactive,inactive,–,–,–
COc1ccc2c3c1O[C@H]1[C@@H](O)C=C[C@H]4[C@@H](C2)N(C)CC[C@@]341,inactive,inactive,inactive,inactive,inactive,inactive,inactive,–,inactive,inactive,inactive,inactive,inactive,inactive,inactive,inactive,inactive,–,–,–
CC1OC(C)OC(C)O1 (stereo unspecified),inactive,inactive,inactive,inactive,inactive,inactive,–,–,–,–,inactive,–,–,–,inactive,inactive,inactive,–,–,–
Nc1c(Cl)c(Cl)nc(C(=O)O)c1Cl,inactive,inactive,inactive,inactive,inactive,inactive,inactive,inactive,inactive,inactive,inactive,inactive,inactive,inactive,inactive,inactive,inactive,–,–,–
Cc1[nH]c(=O)n(C(C)(C)C)c(=O)c1Cl,inactive,inactive,inactive,inactive,inactive,inactive,inactive,–,inactive,inactive,inactive,inactive,inactive,inactive,inactive,inactive,inactive,inactive,inactive,inactive
O=C(NC(=O)c1c(F)cccc1F)Nc1cc(Cl)c(OC(F)(F)C(F)C(F)(F)F)cc1Cl (stereo unspecified),inactive,3.35 µM (active),4.22 µM (active),5.96 µM (active) and 21.7 µM (active),inactive,inactive,inactive,inactive,inactive,inactive,inactive,inactive,inactive,inactive,inactive,inactive,inactive,inactive,inactive,–
CCOP(=S)(OCC)Oc1cnc2ccccc2n1,inactive,54.5 µM (active),27.3 µM (active),27.3 µM (active),inactive,inactive,inactive,inactive,inactive,inactive,inactive,inactive and 17.4 µM [inconclusive] (active),inactive and 15.4 µM (active),inactive,inactive,inactive,inactive,–,–,–
Oc1ccccc1Cl,inactive,inactive,inactive,inactive,inactive,inactive,inactive,–,inactive,–,inactive,–,–,–,inactive,inactive,inactive,–,–,–
COP(N)(=O)SC (stereo unspecified),inactive,inactive,inactive,inactive,inactive,inactive,inactive,inactive,inactive,inactive,inactive,inactive,inactive,inactive,inactive,inactive,inactive,–,–,–
COCCl,inactive,inactive,inactive and 13.8 µM (active),inactive,inactive,inactive,inactive,–,inactive,–,inactive,–,–,–,inactive,inactive,inactive,inactive,inactive,inactive
CC(C)OC(=O)Nc1ccccc1,inactive,inactive,inactive,inactive,inactive,inactive,inactive,inactive,inactive,inactive,inactive,inactive,30.7 µM (active) and 54.5 µM (active),inactive,inactive,inactive,inactive,–,–,–
